Source: PubChem BioAssay
SIRT5 inh = SIRT5 desuccinylase inhibitors, primary screen, biochemical, fluorescence imaging, single point, set 5 | actives 1.1% (n = 330,000) | AID 652115, 2013 | inhibition, % at 15 µM | Purified SirT5, succinyl-peptide AMC, trypsin-coupled fluorescence; in the data active = inhibition above about 15%; inconclusive = no clear call, values can overlap the other calls
Target sequence (Q9NXA8 whole entry, looked up): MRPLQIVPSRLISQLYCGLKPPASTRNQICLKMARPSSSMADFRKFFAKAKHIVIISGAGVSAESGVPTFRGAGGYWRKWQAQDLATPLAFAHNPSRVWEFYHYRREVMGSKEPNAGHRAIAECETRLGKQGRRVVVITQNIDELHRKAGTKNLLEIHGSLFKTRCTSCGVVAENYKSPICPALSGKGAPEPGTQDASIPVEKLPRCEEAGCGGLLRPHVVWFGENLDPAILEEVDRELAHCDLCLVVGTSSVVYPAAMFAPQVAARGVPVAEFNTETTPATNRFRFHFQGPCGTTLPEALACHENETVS
dFosB activator = activators of delta FosB homodimer, primary screen, biochemical, fluorescence polarization, TAMRA-CDK5 oligo, single point | Protein FosB (Mus musculus), P13346 | purified delta FosB; percent of positive-control signal above neutral wells | activation, % at 25 µM | actives 0.99% (n = 340,000) | AID 493131, 2011;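 active = mean activation above about 17%, with every replicate also reaching it, limit read from the data, passing the limit was not always enough; inconclusive = only one of the two conditions met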
PglD DTNB = C. jejuni PglD acetyltransferase inhibitors, primary screen, biochemical, DTNB colorimetric, single point. inhibition, % at 12.5 µM. AID 602405, 2012. purified PglD enzyme, DTNB colorimetric CoA detection. actives 0.098% (n = 360,000); in the data active = inhibition above about 16%, passing the limit was not always enough; inconclusive = no clear call, values can overlap the other calls
CDK5 inh = inhibitors of human CDK5/p35 kinase, primary screen, biochemical, single concentration | AID 488839, 2010 | inhibition, % at 10 µM | actives 0.01% (n = 330,000) | Recombinant CDK5/p35, ADP-Glo luminescence, 60 min;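 active = highest replicate inhibition of at least 50% and at least 75% of replicates reaching 50%; inconclusive = only one of the two criteria met; inactive = both criteria failed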
FGF22 binding = binders of human FGF22 protein, primary screen, FGF22 synaptogenesis inhibitor project, biophysical, thermal shift, single point | recombinant FGF22 thermal shift, SYPRO orange fluorescence; percent of sucrose octasulfate shift, DMSO zero | activity (Tm shift, normalised), % at 9.99 µM | actives 1.5% (n = 340,000) | AID 651658, 2012;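 active = mean Tm shift, scaled 0 neutral to 100 positive control, at about 1.3% or above, every replicate too, limit read from the data; inconclusive = no clear call, values can overlap the other calls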
Target sequence (Q9HCT0 whole entry, looked up): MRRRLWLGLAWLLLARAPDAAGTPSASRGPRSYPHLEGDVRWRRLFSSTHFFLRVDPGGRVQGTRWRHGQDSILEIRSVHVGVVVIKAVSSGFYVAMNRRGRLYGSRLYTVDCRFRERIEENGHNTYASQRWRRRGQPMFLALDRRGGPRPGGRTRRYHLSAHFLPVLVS
PvdQ acylase = P. aeruginosa PvdQ acylase inhibitors, primary screen, biochemical, fluorescence, plate reader and imaging, single point; actives 0.063% (n = 340,000); purified PvdQ acylase; AID 488965, 2010; inhibition, % at 10 µM; PvdQ acylase [Pseudomonas aeruginosa LESB58]; in the data active = inhibition above about 30%, passing the limit was not always enough; inconclusive = no clear call, values can overlap the other calls
Numbers stand for hits; 0 = inactive; ? = inconclusive; - = no result given; ! = not active in a repeat. The list is not random: actives were taken first. Their share in the collection is about 2.8%.

SMILES | SIRT5 inh | dFosB activator | PglD DTNB | CDK5 inh | FGF22 binding | PvdQ acylase
C[C@H](CO)N1C[C@H](C)[C@@H](CN(C)S(=O)(=O)c2ccc(F)cc2)Oc2cc(-c3cccc(F)c3)ccc2S1(=O)=O | 16.7 | - | 0 | - | 0 | -
O=C(Nc1ccccc1)n1cc(-c2ccccn2)c(N2CCOCC2)n1 | 0 | 0 | - | 0 | 44 | 0
[O-][N+](=C(c1ccccc1)c1ccccc1)c1ccccc1 | - | 0 | 0 | 0 | 43 | 0
C[C@H]1CN([C@@H](C)CO)C(=O)c2ccccc2-c2ccccc2CO[C@@H]1CN(C)Cc1ccc(C(=O)O)cc1 | 0 | - | 0 | - | 0 | -
CCOc1ccccc1C(=O)NC(C(=O)N(C)c1c(N)n(Cc2ccccc2)c(=O)[nH]c1=O)C(C)C (configuration not stated) | 17 | 0 | 0 | 0 | 0 | 0
Cc1csc(SCC(=O)Nc2ccccc2[N+](=O)[O-])n1 | 0 | 0 | - | 0 | 44 | 0
CN(C(=O)c1cccc(NC(=O)Cc2ccc(NC(=O)C3CCN(C(=O)C4CCCCC4)CC3)cc2)c1)C1CCCCC1 | 25.1 | 0 | 0 | 0 | 0 | 0
CN(C)CCOC(=O)CC12CC3CC(C1)CC(CC(=O)OCCN(C)C)(C3)C2 | 0 | 0 | 0 | 0 | 0 | 0
CCc1nn2c(N)c(/C=C3\C=Nc4ccccc43)c(=O)nc2s1 | 0 | 0 | 0 | 0 | 0 | 0
CCC(=O)/C=C1/Sc2ccc(OC)cc2N1CCO | 0 | 0 | - | 0 | 43 | 0
Cc1ccc(NC(=O)c2cc(-c3ccc(C)c(C)c3O)n[nH]2)cc1C | 0 | 22.6 | 0 | 0 | 0 | 0
Nc1c(Cl)c(Cl)nc(C(=O)OCC(=O)N2CCCC2=O)c1Cl | 0 | 0 | 0 | 0 | 0 | 0
O=C(Nc1cccc(F)c1)/C(=C\c1cccnc1)NC(=O)c1ccco1 | 0 | 0 | - | 0 | 44 | 0
CCO[C@H]1OC(C(=O)O)=C[C@@H](c2ccc3c(c2)OCO3)[C@@H]1CCCO | 0 | 0 | 0 | 0 | 44! | 0
CCOC(=O)C1=C(C)Nc2ccccc2N=C1NC(=O)/C=C/c1ccc(OC)cc1OC | 0 | 0 | - | 0 | 44 | 0
C[C@@H]1CCCCO[C@@H](CN(C)C(=O)Nc2ccccc2)[C@H](C)CN([C@@H](C)CO)C(=O)c2cc(NC(=O)CCC(F)(F)F)ccc2O1 | 0 | - | 0 | - | 0 | -
COCC(=O)Nc1ccc2c(c1)[C@H]1C[C@@H](CC(=O)NCCc3ccccc3)O[C@@H](CO)[C@H]1O2 | 0 | - | 0 | - | 0 | -
Cc1cccc(N2CCN(C(=O)CCc3nc4ccccc4[nH]3)CC2C)c1 (configuration not stated) | 17 | 0 | 0 | 0 | 0 | 0
NS(=O)(=O)c1ccc(N=Nc2c(O)c(C(=O)O)cc3ccccc23)cc1 | 0 | 0 | 0 | 0 | 0 | 0
C[C@H](CO)N1C[C@H](C)[C@H](CN(C)C(=O)CCCN(C)C)OCCCC[C@H](C)Oc2ccc(NC(=O)Nc3ccccc3)cc2C1=O | 0 | - | 0 | - | 0 | -
COc1ccc(S(=O)(=O)Nc2ccc3c(c2)C(=O)N([C@@H](C)CO)C[C@@H](C)[C@@H](CN(C)Cc2ccc(C(F)(F)F)cc2)OCCCC[C@@H](C)O3)cc1 | 21.7 | - | 0 | - | 0 | -
CS(=O)(=O)N1CC2(C1)[C@H](c1ccccc1)[C@@H](CO)N2Cc1ccc(F)cc1 | 0 | - | - | - | 0 | -
O=C(Nc1ccccc1)Nc1cc(OCC(F)(F)F)cc(OCC(F)(F)F)c1 | 0 | 0 | - | 0 | 43.6 | 0
C[C@@H](NC(=O)C[C@H]1C=C[C@H](NC(=O)CN2CCOCC2)[C@H](CO)O1)c1ccccc1 | 0 | - | 0 | - | 0 | -
CC(/C=C/c1ccco1)=N/NC(=O)c1ccc(C)nc1 | - | 0 | 0 | 0 | 0 | 0
SMILES | SIRT5 inh | dFosB activator | PglD DTNB | CDK5 inh | FGF22 binding | PvdQ acylase
COc1ccc(S(=O)(=O)Nc2ccc3c(c2)C(=O)N([C@H](C)CO)C[C@@H](C)[C@@H](CN(C)Cc2ccc(C(F)(F)F)cc2)OCCCC[C@H](C)O3)cc1 | 17.5 | - | 0 | - | 0 | -
COC(=O)c1ccc(CN2CC(=O)N3[C@H](CO)[C@H](c4ccc(Br)cc4)[C@H]3C2)cc1 | 0 | - | - | - | 0 | -
CN1CCN(NC(=S)NC(C)(C)CC(C)(C)C)CC1 | 0 | 0 | 0 | 0 | 42.9 | 0
CN(Cc1nc(-c2cnccn2)no1)C1CC(C)(C)NC(C)(C)C1 | 0 | 0 | - | 0 | 43 | 0
CCN1C(=O)[C@H]2[C@@H](c3ccc(-c4cccc(Cl)c4)c(OC)c3)N[C@@](CC(C)C)(C(=O)OC)[C@H]2C1=O | 25 | 0 | 0 | 0 | 0 | 0
Cc1nc2ccccc2n1C(C)c1ccccc1 (configuration not stated) | 0 | 0 | 0 | 0 | 0 | 0
C#CCN1CCc2onc(-c3ccc(Br)cc3)c2C1=O | - | - | - | - | 43.1 | -
CC(C)S(=O)(=O)c1nsc2nc(=O)c(/C=C3\C=Nc4ccccc43)c(N)n12 | 0 | 0 | 0 | 0 | 0 | 0
COC(=O)c1sccc1NC(=O)CSCCc1ccncc1 | 0 | 0 | - | 0 | 43 | 0
CNC[C@H]1Oc2cc(C#CC3CCCCC3)ccc2S(=O)(=O)N([C@@H](C)CO)C[C@H]1C | 0 | - | 0 | - | 0 | -
Cc1ccc(S(=O)(=O)N(C)C[C@@H]2Oc3ncc(C#Cc4ccccc4)cc3C(=O)N([C@H](C)CO)C[C@@H]2C)cc1 | 16 | - | 0 | - | 0 | -
CC(=O)Nc1ccc2c(c1)C(=O)N(C)[C@@H]1CC[C@@H](CC(=O)NCc3ccccc3)O[C@@H]1CO2 | 0 | - | 0 | - | 0 | -
N#Cc1c(NCCN)nc(NCc2ccccc2)c2c1CCN(Cc1ccccc1)C2 | - | 23.6 | - | 0 | - | 0
COc1cccc(/C=C2/SC(=S)N(CC(=O)NNC(=O)c3ccccc3O)C2=O)c1 | 0 | 21 | 0 | 0 | 0 | 0
CN1C(=O)c2cc(NC(=O)c3ccc(F)c(F)c3)ccc2OC[C@H]2O[C@H](CC(=O)O)CC[C@H]21 | - | - | 0 | - | 0 | -
CN(C)C(=O)c1cccc(-c2ccccc2[C@H]2[C@@H](CO)N(C(=O)C3CCCC3)[C@H]2C#N)c1 | 0 | - | - | - | - | -
C[C@H](CO)N1C[C@H](C)[C@H](CN(C)C(=O)CN(C)C)Oc2ncc(C#Cc3ccccc3)cc2C1=O | 0 | - | 0 | - | 0 | -
Cc1ccc([N+](=O)[O-])cc1S(=O)(=O)Nc1cccc(S(=O)(=O)NC2=NCCC2)c1 | - | 0 | 0 | 0 | 44.5 | 0
COc1cc(Nc2ncc3c(n2)CCN(C(=O)Nc2ccc(C(C)C)cc2)C3)cc(OC)c1OC | 18 | - | 0 | - | 0 | -
O=C(CSc1ccc(F)cc1)N1CCN(S(=O)(=O)c2ccccc2)CC1 | 0 | 0 | 0 | 0 | 44 | 0
COc1ccc(CC(=O)NNC(=O)c2ccc(Br)s2)cc1OC | 0 | 0 | 0 | 0 | 42.9 | 0
C[C@@H]1CN([C@@H](C)CO)C(=O)Cc2cc(NS(=O)(=O)c3cccs3)ccc2O[C@H]1CN(C)Cc1ccc(C(F)(F)F)cc1 | 16 | - | 0 | - | 0 | -
